# Results as given in paper PMC7862700, “An all-to-all approach to the identification of sequence-specific readers for epigenetic DNA modifications on cytosine”.
# How the values were obtained:
# Assay in all cases: DAPPL (digital affinity profiling via proximity ligation, sequencing); 10 mM Tris-HCl pH 7.5, 50 mM NaCl, 1 mM DTT, 4% glycerol, room temperature, 30 min; GST-TFs on glutathione beads, 16-mer random dsDNA library, 0.1% formaldehyde crosslink after washing; high values mean tight binding
# FEV = target: T1, FEV (Homo sapiens, UniProt Q99581 1-238); details: protein: recombinant; tags: N-terminal GST; dsDNA, one strand shown
# T1 sequence: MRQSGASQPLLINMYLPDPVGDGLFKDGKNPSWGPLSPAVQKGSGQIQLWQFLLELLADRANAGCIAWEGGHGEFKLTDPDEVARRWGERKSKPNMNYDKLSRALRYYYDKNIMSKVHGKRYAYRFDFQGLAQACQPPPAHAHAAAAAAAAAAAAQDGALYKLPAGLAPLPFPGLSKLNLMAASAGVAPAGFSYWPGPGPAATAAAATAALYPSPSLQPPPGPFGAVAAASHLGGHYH
# Procedure, shortened: (§1)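 Each value of binding signal is a hexamer's read frequency for a factor divided by the same hexamer's frequency in the tag-only sample. Barcoded, bead-captured GST fusions of human transcription factors made in yeast were pooled with that sample and incubated with 200 nmole of a random double-stranded 16-mer DNA library in Tris/NaCl/DTT/glycerol buffer at room temperature for 30 min. Washing, 0.1% formaldehyde crosslinking, proximity ligation, PCR and Illumina NextSeq500 sequencing followed.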
# ETV5 = ETV5 (Homo sapiens, UniProt P41161 1-510); details: protein: recombinant; tags: N-terminal GST; dsDNA, one strand shown
# Procedure, shortened: as §1
# HSF1 = HSF1 (Homo sapiens, UniProt Q00613 1-529); details: protein: recombinant; tags: N-terminal GST; chain copies: 3; dsDNA, one strand shown
# Procedure, shortened: as §1
# SPIC = target: T2, SPIC (Homo sapiens, UniProt Q8N5J4 1-248); details: protein: recombinant; tags: N-terminal GST; dsDNA, one strand shown
# T2 sequence: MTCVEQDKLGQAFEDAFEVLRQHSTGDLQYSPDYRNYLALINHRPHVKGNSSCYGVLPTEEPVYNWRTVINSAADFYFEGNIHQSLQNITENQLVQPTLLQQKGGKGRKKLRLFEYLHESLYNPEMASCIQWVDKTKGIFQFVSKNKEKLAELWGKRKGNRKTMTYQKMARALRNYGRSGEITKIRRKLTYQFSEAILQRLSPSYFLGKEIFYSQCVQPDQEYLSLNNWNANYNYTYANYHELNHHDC
# Procedure, shortened: as §1
# ELF4 = ELF4 (Homo sapiens, UniProt Q99607 1-663); details: protein: recombinant; tags: N-terminal GST; dsDNA, one strand shown
# Procedure, shortened: as §1
# ELK4 = target: T3, ELK4 (Homo sapiens, UniProt P28324-2 1-405); details: protein: recombinant; tags: N-terminal GST; dsDNA, one strand shown
# T3 sequence: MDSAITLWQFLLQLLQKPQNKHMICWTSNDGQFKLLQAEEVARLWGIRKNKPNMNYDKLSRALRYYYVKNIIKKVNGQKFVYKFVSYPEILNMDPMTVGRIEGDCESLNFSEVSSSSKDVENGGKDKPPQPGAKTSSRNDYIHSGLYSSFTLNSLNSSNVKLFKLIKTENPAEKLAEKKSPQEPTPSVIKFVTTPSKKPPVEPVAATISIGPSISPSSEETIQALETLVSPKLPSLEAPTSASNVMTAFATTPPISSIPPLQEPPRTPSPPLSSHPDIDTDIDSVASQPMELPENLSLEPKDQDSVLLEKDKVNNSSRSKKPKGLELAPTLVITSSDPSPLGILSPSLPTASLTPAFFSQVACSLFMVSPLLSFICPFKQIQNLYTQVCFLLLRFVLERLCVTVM
# Procedure, shortened: as §1
# ETV2 = target: T4, ETV2 (Homo sapiens, UniProt O00321 1-342); details: protein: recombinant; tags: N-terminal GST; dsDNA, one strand shown
# T4 sequence: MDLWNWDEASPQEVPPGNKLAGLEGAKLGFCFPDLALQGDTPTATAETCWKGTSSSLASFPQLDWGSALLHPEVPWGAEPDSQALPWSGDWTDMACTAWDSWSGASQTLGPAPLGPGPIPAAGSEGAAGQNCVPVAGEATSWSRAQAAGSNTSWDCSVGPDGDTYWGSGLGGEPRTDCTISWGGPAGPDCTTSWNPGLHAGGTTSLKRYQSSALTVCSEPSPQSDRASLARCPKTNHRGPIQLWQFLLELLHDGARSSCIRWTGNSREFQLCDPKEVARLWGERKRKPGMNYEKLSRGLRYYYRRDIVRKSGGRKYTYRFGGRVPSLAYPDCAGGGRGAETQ
# Procedure, shortened: as §1
# ELF3 = target: T5, ELF3 (Homo sapiens, UniProt P78545 1-371); details: protein: recombinant; tags: N-terminal GST; dsDNA, one strand shown
# T5 sequence: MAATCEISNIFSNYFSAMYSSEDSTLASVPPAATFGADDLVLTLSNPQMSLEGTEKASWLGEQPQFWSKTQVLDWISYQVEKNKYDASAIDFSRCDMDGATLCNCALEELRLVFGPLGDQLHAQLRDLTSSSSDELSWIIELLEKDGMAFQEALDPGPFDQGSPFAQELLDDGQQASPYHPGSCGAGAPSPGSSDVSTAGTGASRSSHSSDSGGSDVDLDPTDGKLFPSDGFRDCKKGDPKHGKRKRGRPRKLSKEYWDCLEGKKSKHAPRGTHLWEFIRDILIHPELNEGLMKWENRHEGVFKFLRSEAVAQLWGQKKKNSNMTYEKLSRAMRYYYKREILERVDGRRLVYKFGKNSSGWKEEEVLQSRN
# Procedure, shortened: as §1
# CRX = CRX (Homo sapiens, UniProt O43186 1-299); details: protein: recombinant; tags: N-terminal GST; dsDNA, one strand shown
# Procedure, shortened: as §1
# ETV1 = ETV1 (Homo sapiens, UniProt P50549 1-477); details: protein: recombinant; tags: N-terminal GST; dsDNA, one strand shown
# Procedure, shortened: as §1
# ERF = target: T6, ERF (Homo sapiens, UniProt P50548 1-548); details: protein: recombinant; tags: N-terminal GST; dsDNA, one strand shown
# T6 sequence: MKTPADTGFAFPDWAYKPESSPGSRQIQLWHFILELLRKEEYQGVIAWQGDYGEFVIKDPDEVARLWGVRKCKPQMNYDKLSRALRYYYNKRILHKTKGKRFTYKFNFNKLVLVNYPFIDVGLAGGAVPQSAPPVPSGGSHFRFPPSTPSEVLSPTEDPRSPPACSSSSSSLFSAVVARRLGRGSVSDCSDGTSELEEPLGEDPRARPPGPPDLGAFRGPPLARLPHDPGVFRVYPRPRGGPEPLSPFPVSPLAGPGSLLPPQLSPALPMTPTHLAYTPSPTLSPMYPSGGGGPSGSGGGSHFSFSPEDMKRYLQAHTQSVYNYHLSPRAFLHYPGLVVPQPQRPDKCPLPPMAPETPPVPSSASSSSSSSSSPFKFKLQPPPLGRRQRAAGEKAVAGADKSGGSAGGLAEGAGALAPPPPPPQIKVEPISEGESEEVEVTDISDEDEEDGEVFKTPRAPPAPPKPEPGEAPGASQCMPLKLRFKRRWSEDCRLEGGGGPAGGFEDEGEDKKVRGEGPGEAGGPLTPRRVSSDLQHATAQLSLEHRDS
# Procedure, shortened: as §1
# ETV3L = target: T7, ETV3L (Homo sapiens, UniProt Q6ZN32 1-361); details: protein: recombinant; tags: N-terminal GST; dsDNA, one strand shown
# T7 sequence: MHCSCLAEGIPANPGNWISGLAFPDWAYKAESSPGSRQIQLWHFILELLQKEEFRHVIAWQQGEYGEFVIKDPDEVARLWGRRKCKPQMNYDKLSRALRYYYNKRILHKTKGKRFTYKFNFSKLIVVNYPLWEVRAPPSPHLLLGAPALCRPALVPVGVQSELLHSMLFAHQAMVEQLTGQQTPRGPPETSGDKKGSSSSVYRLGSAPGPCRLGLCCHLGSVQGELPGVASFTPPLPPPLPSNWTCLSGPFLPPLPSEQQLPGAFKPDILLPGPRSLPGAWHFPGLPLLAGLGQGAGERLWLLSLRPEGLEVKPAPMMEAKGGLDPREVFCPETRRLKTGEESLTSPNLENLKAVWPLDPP
# Procedure, shortened: as §1
# ETS2 = target: T8, ETS2 (Homo sapiens, UniProt P15036 1-469); details: protein: recombinant; tags: N-terminal GST; dsDNA, one strand shown
# T8 sequence: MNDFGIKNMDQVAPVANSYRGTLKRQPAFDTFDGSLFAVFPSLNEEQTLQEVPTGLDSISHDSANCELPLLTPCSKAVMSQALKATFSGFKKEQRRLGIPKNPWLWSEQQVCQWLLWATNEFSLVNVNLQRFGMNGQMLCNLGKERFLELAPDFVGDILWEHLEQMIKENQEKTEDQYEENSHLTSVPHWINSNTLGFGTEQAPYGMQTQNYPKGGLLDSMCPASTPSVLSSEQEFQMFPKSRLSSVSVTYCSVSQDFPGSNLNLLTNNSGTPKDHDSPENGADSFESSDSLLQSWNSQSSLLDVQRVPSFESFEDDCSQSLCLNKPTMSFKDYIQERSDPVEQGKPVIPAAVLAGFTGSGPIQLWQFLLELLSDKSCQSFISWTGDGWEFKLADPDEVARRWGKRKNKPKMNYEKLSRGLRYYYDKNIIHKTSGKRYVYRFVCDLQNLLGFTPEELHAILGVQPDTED
# Procedure, shortened: as §1
# SPDEF = target: T9, SPDEF (Homo sapiens, UniProt O95238 1-335); details: protein: recombinant; tags: N-terminal GST; dsDNA, one strand shown
# T9 sequence: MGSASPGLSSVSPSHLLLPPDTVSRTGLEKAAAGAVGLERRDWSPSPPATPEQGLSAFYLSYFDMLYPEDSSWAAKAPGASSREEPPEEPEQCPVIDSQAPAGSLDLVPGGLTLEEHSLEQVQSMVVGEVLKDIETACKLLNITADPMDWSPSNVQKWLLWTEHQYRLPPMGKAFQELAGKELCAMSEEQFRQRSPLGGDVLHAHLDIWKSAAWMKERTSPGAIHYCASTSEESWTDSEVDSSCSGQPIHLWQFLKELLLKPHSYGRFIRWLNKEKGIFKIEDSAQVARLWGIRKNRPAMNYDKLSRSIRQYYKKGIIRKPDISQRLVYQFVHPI
# Procedure, shortened: as §1
# ETV7 = target: T10, ETV7 (Homo sapiens, UniProt Q9Y603 1-341); details: protein: recombinant; tags: N-terminal GST; dsDNA, one strand shown
# T10 sequence: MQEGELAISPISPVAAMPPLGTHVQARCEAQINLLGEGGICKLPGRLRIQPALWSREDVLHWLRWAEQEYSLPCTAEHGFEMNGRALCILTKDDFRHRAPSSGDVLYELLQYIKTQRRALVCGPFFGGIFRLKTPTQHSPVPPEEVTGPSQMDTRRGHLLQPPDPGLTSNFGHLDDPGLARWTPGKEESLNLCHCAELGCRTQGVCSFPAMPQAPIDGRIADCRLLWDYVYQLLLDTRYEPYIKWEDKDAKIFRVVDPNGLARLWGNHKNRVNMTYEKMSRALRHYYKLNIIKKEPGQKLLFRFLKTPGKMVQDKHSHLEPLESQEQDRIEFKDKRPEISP
# Procedure, shortened: as §1
# ELF5 = target: T11, ELF5 (Homo sapiens, UniProt Q9UKW6-2 1-255); details: protein: recombinant; tags: N-terminal GST; dsDNA, one strand shown
# T11 sequence: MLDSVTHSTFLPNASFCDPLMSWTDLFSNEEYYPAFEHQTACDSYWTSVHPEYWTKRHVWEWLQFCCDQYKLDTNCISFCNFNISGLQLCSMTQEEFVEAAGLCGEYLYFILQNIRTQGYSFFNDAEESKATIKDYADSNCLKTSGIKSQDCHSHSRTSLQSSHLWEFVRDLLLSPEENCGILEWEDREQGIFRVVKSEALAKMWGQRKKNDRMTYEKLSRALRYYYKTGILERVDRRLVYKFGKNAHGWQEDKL
# Procedure, shortened: as §1
# ETV3 = target: T12, ETV3 (Homo sapiens, UniProt P41162-2 1-143); details: protein: recombinant; tags: N-terminal GST; dsDNA, one strand shown
# T12 sequence: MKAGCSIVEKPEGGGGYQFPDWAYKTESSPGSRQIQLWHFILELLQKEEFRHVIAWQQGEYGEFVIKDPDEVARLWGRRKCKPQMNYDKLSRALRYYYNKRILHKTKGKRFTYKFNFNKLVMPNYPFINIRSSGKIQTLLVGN
# Procedure, shortened: as §1
# ETV6 = ETV6 (Homo sapiens, UniProt P41212 1-452); details: protein: recombinant; tags: N-terminal GST; dsDNA, one strand shown
# Procedure, shortened: as §1
# Chain of ETV6 (P41212 whole entry): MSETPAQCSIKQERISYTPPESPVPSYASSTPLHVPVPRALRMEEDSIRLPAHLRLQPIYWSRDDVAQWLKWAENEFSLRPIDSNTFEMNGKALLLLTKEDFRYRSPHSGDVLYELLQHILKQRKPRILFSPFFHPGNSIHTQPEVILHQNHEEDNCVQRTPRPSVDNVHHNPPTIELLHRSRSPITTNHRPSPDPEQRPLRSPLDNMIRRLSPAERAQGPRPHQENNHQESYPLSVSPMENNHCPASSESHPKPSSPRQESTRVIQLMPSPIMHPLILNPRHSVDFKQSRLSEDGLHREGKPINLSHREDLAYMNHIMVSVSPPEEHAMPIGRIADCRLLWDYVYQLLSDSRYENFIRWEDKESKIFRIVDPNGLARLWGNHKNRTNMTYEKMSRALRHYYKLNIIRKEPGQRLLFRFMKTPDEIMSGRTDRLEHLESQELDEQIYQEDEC
# Chain of CRX (O43186 whole entry): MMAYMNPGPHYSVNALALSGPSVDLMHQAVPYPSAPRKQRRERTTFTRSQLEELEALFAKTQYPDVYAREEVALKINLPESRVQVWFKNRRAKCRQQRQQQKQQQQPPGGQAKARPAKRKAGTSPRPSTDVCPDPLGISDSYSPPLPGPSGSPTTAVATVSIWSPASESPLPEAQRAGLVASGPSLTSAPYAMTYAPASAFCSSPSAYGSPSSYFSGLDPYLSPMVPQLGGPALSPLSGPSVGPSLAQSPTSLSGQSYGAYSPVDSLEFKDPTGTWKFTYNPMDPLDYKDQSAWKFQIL
# Chain of HSF1 (Q00613 whole entry): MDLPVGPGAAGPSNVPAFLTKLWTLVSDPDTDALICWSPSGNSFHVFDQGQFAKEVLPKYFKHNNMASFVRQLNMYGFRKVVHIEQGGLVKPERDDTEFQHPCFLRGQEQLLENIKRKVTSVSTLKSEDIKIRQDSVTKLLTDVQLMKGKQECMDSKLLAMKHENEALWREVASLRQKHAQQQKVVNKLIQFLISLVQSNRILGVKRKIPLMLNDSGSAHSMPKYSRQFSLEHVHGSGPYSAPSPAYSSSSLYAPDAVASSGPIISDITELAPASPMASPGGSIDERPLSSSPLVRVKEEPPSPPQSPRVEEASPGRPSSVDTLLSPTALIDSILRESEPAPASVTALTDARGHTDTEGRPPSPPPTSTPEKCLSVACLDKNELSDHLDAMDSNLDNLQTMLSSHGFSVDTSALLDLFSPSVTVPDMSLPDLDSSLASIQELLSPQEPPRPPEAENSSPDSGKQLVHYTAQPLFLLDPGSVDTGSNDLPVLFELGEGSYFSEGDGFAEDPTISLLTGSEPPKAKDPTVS
# Chain of ETV5 (P41161 whole entry): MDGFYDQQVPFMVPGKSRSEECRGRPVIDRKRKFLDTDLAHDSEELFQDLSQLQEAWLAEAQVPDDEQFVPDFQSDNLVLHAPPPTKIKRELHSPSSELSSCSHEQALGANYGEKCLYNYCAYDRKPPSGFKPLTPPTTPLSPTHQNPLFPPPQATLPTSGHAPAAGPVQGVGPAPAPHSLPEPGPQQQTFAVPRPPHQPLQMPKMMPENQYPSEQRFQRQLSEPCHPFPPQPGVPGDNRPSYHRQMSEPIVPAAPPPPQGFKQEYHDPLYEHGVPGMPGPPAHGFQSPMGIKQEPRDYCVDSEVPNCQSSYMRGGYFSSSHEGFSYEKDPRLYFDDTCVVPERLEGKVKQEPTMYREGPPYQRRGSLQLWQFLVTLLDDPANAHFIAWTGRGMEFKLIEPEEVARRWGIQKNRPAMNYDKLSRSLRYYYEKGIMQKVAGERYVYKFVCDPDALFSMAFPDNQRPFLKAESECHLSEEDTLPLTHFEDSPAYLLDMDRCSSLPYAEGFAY
# Chain of ELF4 (Q99607 whole entry): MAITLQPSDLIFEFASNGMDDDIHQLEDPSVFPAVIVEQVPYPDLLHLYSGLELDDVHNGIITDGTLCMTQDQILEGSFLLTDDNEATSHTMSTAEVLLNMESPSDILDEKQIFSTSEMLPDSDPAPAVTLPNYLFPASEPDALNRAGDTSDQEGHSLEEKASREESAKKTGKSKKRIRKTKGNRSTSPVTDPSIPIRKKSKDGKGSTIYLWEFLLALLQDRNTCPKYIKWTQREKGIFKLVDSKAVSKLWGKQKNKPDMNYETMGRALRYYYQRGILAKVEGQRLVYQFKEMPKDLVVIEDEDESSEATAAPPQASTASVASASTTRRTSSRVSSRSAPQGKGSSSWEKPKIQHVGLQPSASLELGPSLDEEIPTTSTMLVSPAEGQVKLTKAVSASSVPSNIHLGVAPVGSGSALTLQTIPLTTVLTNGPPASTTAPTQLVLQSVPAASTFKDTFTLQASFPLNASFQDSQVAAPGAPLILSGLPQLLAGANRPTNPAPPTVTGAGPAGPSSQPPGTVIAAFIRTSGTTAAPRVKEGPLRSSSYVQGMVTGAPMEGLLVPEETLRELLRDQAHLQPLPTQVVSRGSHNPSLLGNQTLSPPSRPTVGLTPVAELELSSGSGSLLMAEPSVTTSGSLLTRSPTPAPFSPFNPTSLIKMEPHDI
# Chain of ETV1 (P50549 whole entry): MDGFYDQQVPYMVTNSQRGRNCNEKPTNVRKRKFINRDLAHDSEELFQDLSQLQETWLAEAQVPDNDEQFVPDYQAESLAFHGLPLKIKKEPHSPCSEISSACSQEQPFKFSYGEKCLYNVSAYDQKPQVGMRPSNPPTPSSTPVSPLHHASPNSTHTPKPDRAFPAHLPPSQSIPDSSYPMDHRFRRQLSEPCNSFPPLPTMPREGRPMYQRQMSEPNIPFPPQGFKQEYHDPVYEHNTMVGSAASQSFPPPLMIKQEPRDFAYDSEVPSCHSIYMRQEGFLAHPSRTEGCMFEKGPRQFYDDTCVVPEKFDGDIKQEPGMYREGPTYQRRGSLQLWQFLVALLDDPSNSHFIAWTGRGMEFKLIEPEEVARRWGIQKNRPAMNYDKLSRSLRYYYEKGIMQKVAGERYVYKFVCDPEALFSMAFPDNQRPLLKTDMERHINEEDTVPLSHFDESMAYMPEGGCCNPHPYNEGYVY
sequence,measurement,setting,value
ACATTT,binding signal,FEV,"1.46 fold enrichment (6-mer frequency, TF over GST control)"
same,binding signal,ETV5,"1.44 fold enrichment (6-mer frequency, TF over GST control)"
same,binding signal,HSF1,"1.3 fold enrichment (6-mer frequency, TF over GST control)"
same,binding signal,SPIC,"1.25 fold enrichment (6-mer frequency, TF over GST control)"
same,binding signal,ELF4,"1.41 fold enrichment (6-mer frequency, TF over GST control)"
same,binding signal,ELK4,"1.36 fold enrichment (6-mer frequency, TF over GST control)"
same,binding signal,ETV2,"1.68 fold enrichment (6-mer frequency, TF over GST control)"
same,binding signal,ELF3,"1.6 fold enrichment (6-mer frequency, TF over GST control)"
same,binding signal,CRX,"1.16 fold enrichment (6-mer frequency, TF over GST control)"
same,binding signal,ETV1,"1.43 fold enrichment (6-mer frequency, TF over GST control)"
same,binding signal,ERF,"1.54 fold enrichment (6-mer frequency, TF over GST control)"
same,binding signal,ETV3L,"1.49 fold enrichment (6-mer frequency, TF over GST control)"
same,binding signal,ETS2,"1.42 fold enrichment (6-mer frequency, TF over GST control)"
same,binding signal,SPDEF,"1.41 fold enrichment (6-mer frequency, TF over GST control)"
same,binding signal,ETV7,"1.46 fold enrichment (6-mer frequency, TF over GST control)"
same,binding signal,ELF5,"1.59 fold enrichment (6-mer frequency, TF over GST control)"
same,binding signal,ETV3,"1.56 fold enrichment (6-mer frequency, TF over GST control)"
same,binding signal,ETV6,"1.56 fold enrichment (6-mer frequency, TF over GST control)"
